This is an account of results in PubChem BioAssay (NCI).

About 83,000 compounds went through this panel and 20% of them were active in at least one assay; those are over-represented in the sample as a whole.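 How to read the values: 0–100, growth inhibition (40 = 60% inhibited); 0, no net growth; -100 to 0, cell death (-40 = 40% of starting cells died; -100 = all dead).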 Unmarked numbers belong to inactive results. The source made the active and inactive calls.

The experiment deals with NCI-H460 lung. Description: NCI-60 one-dose screen, 48 h (100 = growth as untreated, 0 = no growth, -100 = all killed). Particulars: 10 µM unless noted. On the procedure:
Growth inhibition of the NCI-H460 human Non-Small Cell Lung tumor cell line is measured as a screen for anti-cancer activity. Cells are grown in 96 well plates and exposed to the test compound for 48 hours. Compounds are tested at a single concentration, which is 10^-5 M for most compounds. The reported endpoint is percent growth (GI% or GIPRCNT), where numbers from 0 - 100% represent growth inhibition, and numbers from -100% - 0 represent cell death. For example, a value of 40 represents 60% growth inhibition. A value of 0 means no net growth occurred over the course of the experiment. A value of -40 indicates 40% of cells at the beginning of the experiment died by the end of the experiment. A value of -100 means all cells are dead at the end of the experiment.
NCI-60 Human Tumor Cell Lines Screen was performed using the standard one-dose NCI protocol, which is described in more detail at https://dtp.cancer.gov/discovery_development/nci-60/default.htm.
Compounds with GIPRCNT values below 10 were considered active. Activity score was based on GIPRCNT using the following formula: […]
Score is 0 for GIPRCNT values of 100 or above, 50 for GIPRCNT values of 0, and 100 for GIPRCNT values of -100.
With `Oc1ccc(-c2nn(-c3ccccc3)cc2-c2nc3ccccc3s2)cc1`, the growth was 91.3%.
As for `NC(N)=N/N=C(/c1ccccc1)c1ccc(Cl)cc1`, the growth was 52.3%.
`Cc1nn(-c2ccc(Cl)cc2)c2nc3c(nc12)c(=O)oc1ccccc13`: the growth was 109%.
Turning to `COc1ccc2c(c1)C(=O)/C(=C/c1ccc([N+](=O)[O-])s1)O2`, the growth was -3.34% (active).
Regarding `Nc1nc(SCc2ccccc2Cl)c(-c2ccccc2)c(SCc2ccccc2Cl)n1`, the growth was 85.6%.
For the compound `Nc1ncc(-c2cnn(C3CCNCC3)c2)cc1-c1nc2cc(Cl)ccc2o1`, the growth was -100% (active).
As to `CCOc1cccc(C2CC(=O)Nc3cc4c(cc32)OCO4)c1` (stereo not given), the growth is 94.2%.
Consider `ClC1=C(Cl)C(Cl)=C(Cl)C1=Cc1ccc(Cl)cc1`, for which the growth is -63.4% (active).
Take `Cc1ccsc1/C=C/C1=NCCCN1C`: the growth is 116%.
On to `C/C(=N/N=C(N)N)c1ccc(N)cc1`, for which the growth is 106%.
To `NC(N)=NC(N)=NCCCc1ccccc1` belongs 81.6% [100 µM]; to `C/C(=C\CCc1ccoc1)CC/C=C(\C)CCCN1CCC(CO)CC1`, 53.8%; to `CC[C@@H]1OC(=O)[C@H](C)[C@@H](O[C@H]2C[C@@](C)(OC)[C@@H](O)[C@H](C)O2)[C@H](C)[C@@H](O[C@@H]2O[C@H](C)C[C@H](N(C)C)[C@H]2O)[C@](C)(O)C[C@@H](C)[C@@H]2N[C@@H](COCCOC)O[C@H]([C@H]2C)[C@]1(C)O`, 117%.
On to `COc1cc(/C=C2\COc3ccc(O)cc3C2=O)cc(OC)c1`, for which the growth is 82.4%.
In the case of `CCN1CCN(c2cc(-c3cn[nH]c3-c3cc(C)cc(OC)c3)nc(-c3cccnc3)n2)CC1` it was 88.9%; in that of `COc1c(C)c2c(c(O)c1C/C=C(\C)CCC(=O)OCCN1CCOCC1)C(=O)OC2`, 2.48% (active); in that of `CCC1=C(c2ccc(OC)cc2)C(C)Oc2cc(OC(C)=O)ccc21` (stereo not given), 93%.
Take `C[N+]1(CCc2ccccc2)CCC(CCC2CC[N+](C)(CCc3ccccc3)CC2)CC1` (stereo not given): the growth was 103%.
Regarding `Cn1cc(-c2csc(-c3c[nH]c4ncccc34)n2)c2cc(Br)cnc21`, the growth is 7.22% (active).
Consider `CCCCCCCCCCCCCCCCCC1=NC(C)(C)CN1CCO`, for which the growth is -51.7% (active).
Regarding `C=C1CC[C@@H]2[C@](C)(COC(C)=O)[C@H](OC(C)=O)CC[C@@]2(C)[C@@H]1CC(Nc1ccc(S(=O)(=O)Nc2cc(C)on2)cc1)C1=CCOC1=O` (stereo not given in full), the growth was 79.5%.
Take `OC(c1cc(C(F)(F)F)nc2c(C(F)(F)F)cccc12)C1CCCCN1` (stereo not given): the growth was 13.8%.
With `CCC(C)CC(CC)NCCN1CCN(C(CC)CC(C)CC)C1=S` (stereo not given), the growth was 9.44% (active).
Regarding `CCS(=O)(=O)OCCCl`, the growth was 107%.
In the case of `O=[N+]([O-])c1ccc(N/N=C/c2c(O)ccc3ccccc23)nc1`, the growth is 24.2%.
In the case of `COc1cc(/C=C2\CCC/C(=C\c3ccc(OCC4CO4)c(OC)c3)C2=O)ccc1OCC1CO1` (stereo not given), the growth was 8.96% (active).
For `Clc1ccc(CCC(Cn2ccnc2)Sc2c(Cl)cccc2Cl)cc1` (stereo not given), the growth is 47.3%.
As for `CSc1ncc2ncn(C3OC(CO)C(O)C3O)c2n1` (stereo not given), the growth was 120%.
`Cn1[nH]cc(/C=N/C(N)=O)c1=O`: the growth is 109%.
Consider `CCCOc1ccc2c(c1)CC[C@@H]1[C@@H]2CC[C@@]2(C)[C@H]1CC[C@]2(C)O`, for which the growth was 35.8%.
In the case of `CN(C)c1cccc2c(S(=O)(=O)N[C@H]3CC[C@H]4[C@@H]5CCc6cc(O)ccc6[C@H]5CC[C@]34C)cccc12`, the growth is 7.05% (active).
In the case of `O=C1c2nsnc2C(=O)c2c(F)c(F)c(F)c(F)c21`, the growth is -51.8% (active).
In the case of `Fc1ccc(-c2nnc(-c3c(-c4ccc(F)cc4)nc4ncccn34)o2)cc1`, the growth is 111%.
In the case of `CN(C)c1ccc2c(c1)/C(=N/O)c1ccccc1-2`, the growth was 97.2%.
In the case of `Oc1[nH]c2ccccc2c1/C=c1/ccc2c(c1)N=C(c1cc(F)cc(F)c1)N=2`, the growth was 56.9%.
Turning to `CC(C)[C@H]1CC[C@H]2[C@@H](CC[C@H]3[C@](C)(CN)CCC[C@]23C)C1`, the growth is -66.1% (active).
With `COc1cc(OC)c2sc(-c3ccc(-n4cncc4-c4ccc(N)cc4)cc3)nc2c1`, the growth is 78.7%.
In the case of `c1coc([C@@H]2C[C@@H]3Cc4ccc5ccccc5c4N2O3)c1`, the growth was 117%.
For `O=C(O)c1ccc(NC(=O)c2ccc(Nc3ccnc(C(F)(F)F)c3)cc2)cc1`, the growth is 113%.
As for `c1ccc(-n2nnnc2-c2cccc3ccccc23)cc1`, the growth is 9.98% (active).
